Hits are enriched below; roughly 14% of the tested compounds scored in any of these assays.
Pf growth 48h: inhibits P. falciparum growth in the first generation, 48 h. P. falciparum luciferase growth in erythrocytes, 48 h. Potency, µM (titrated, usually from 28.7 µM), for the others: at the highest dose activity change, negative = inhibition, usual class: inhibitors. actives 5.9% (n = 310,000); further: potency means the concentration at half of the fitted maximal effect
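Luciferase-expressing parasites in RBCs, 2% Hct / 0.1% parasitemia final; RPMI 1640 + 0.5% Albumax; 37 C, 5% CO2, one generation; luminescence read-out, lower signal = inhibition.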
HCMV inh: human cytomegalovirus inhibition | HFF cells, HCMV-luciferase reporter, 72 h; active compounds read low | activity change, negative = inhibition, % at 57.5 µM | actives 4.5% (n = 410,000); in the data active means activity change below about -60%; inconclusive means no clear call, values can overlap the other calls; inactive means above about -39%
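Screen run at 2 compound doses on HFFs infected with reporter HCMV, MOI 1 PFU/cell. Luciferase activity from cell lysates at 72 h post infection gave inhibition relative to buffer-only and Salinomycin wells.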
FBPA Giardia inh: inhibitors of Giardia lamblia fructose-1,6-bisphosphate aldolase. A8B2U2. purified Giardia FBPA. Potency, µM (doses to about 59.6 µM), inactives show at the highest dose activity, negative = inhibition, actives largely listed as inhibitors. actives 0.71% (n = 290,000). AID 2451; further: potency means the concentration at half of the fitted maximal effect; nearly all actives have a fitted effect of over 55% in size
Target sequence (A8B2U2 whole entry, looked up): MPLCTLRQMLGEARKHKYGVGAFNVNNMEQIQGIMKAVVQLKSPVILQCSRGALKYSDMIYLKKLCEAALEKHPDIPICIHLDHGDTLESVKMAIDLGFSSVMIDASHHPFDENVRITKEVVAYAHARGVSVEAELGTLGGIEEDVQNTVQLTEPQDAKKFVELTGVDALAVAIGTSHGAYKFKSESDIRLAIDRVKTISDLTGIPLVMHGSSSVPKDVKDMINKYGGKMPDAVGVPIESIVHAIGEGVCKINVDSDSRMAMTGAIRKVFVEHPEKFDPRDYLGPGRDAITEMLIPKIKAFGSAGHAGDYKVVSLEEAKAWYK
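Giardia FBPA (40 nM reagent) was preincubated 10 min at RT with compound (up to 57.5 uM final), then substrate plus GAPDH/TPI/NAD/arsenate coupling system with diaphorase/resazurin was added; resorufin fluorescence (525/598 nm) was read after 20 min.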
Sm TGR inh: S. mansoni TGR enzyme inhibition; Q962Y6; purified TGR, DTNB reduction, TNB absorbance 405 nm; Potency, µM (highest dose often 114 µM), inactives show top-dose activity change, negative = inhibition, hits mostly inhibitors; actives 3% (n = 360,000); AID 485364; further: potency means the concentration at half of the fitted maximal effect; nearly all actives have a fitted effect of over 60% in size
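Kinetic colorimetric format: TGR-catalysed, NADPH-driven DTNB reduction monitored via TNB absorbance. Enzyme dispensed at 20 nM; compound exposure 15 min at room temperature before reaction start.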
Pf growth 96h: P. falciparum growth inhibition at 96 hours | actives 6.9% (n = 320,000) | Potency, µM (highest dose often 28.7 µM), for inactives: at the highest dose activity change, negative = inhibition, usual class: inhibitors | P. falciparum luciferase reporter growth, 96 h | AID 504834; further: potency means the concentration at half of the fitted maximal effect
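Two parasite generations (96 h, 37 C, 5% CO2) of compound exposure in infected erythrocytes (0.05% parasitemia, 2% hematocrit). Luciferase-reporter P. falciparum; decreased luminescence indicates inhibited growth, aimed at apicoplast-acting delayed death.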
* marks the source's active call; other numbers are inactive results; ? = inconclusive; nt = no result given; [ ] = remark or other dose. Unless noted, the call rests on the fitted dose curve; in most records, active means well fitted curve in the direction sought with a large enough effect; inconclusive means small, poorly fitted or top-dose-only effect, or another doubt; inactive means no such curve, though single readings can be large; an effect the other way counts as inactive or inconclusive. On the % scale 0 is the no-effect control and ±100 the full control effect.

SMILES	Pf growth 48h	HCMV inh	FBPA Giardia inh	Sm TGR inh	Pf growth 96h
COc1ccc(C(=O)NCCS(=O)(=O)NCc2ccc(C)cc2)cc1	37%	-22	nt	-2%	-16%
O=C1CNC(=O)/C(=C\c2ccccc2)N1	13%	-28	-5%	0%	31%
CC(=O)N1c2ccc(S(=O)(=O)NCC3CCC(C(=O)Nc4cc(C)ccn4)CC3)cc2CC1C (centres undefined)	?	-91*	?	6%	?
C=Cn1cc[n+](CC(=O)c2ccc(Cl)c(Cl)c2)c1	?	-15	12%	2%	-18%
CO/N=C(/CS(=O)(=O)c1ccc(C)cc1)c1ccc(OC)cc1	nt	88	?	40µM*	?
Cc1ccc(C)c(NC(=S)NCCN(C2CCCCC2)C2CCCC2)c1	10µM*	-38	-1%	-32%	?
O=C(OCc1cc(=O)n2nc(C3CC3)sc2n1)c1ccc(NC(=O)c2ccccc2Cl)cc1	nt	-16	nt	0%	nt
Cc1cccc(NC(=O)c2ccc(Cn3nc(N4CCN(c5ccccc5)CC4)ccc3=O)o2)c1C	nt	-72*	nt	7%	nt
CNS(=O)(=O)c1ccc2c3c(cccc13)C(=O)N2	12%	-4	1%	-17%	0%
NC(N)=NC(=O)c1nc(Cl)c(N)nc1N	3.8µM*	3	-12%	-6%	?
CCCN1C[C@H](CSC)C[C@H]2c3cccc4[nH]cc(c34)C[C@@H]21	nt	nt	-7%[21.7 µM]	nt	nt
C[N+]1(C)C2CCC1CC(OC(=O)c1ccco1)C2 (centres undefined)	-18%	0	-1%	-9%	-16%
O=C(Cc1ccc(F)cc1)OCN1C(=O)c2ccccc2C1=O	?	9	nt	-17%	15µM*
Cc1ccc(S(=O)(=O)N(C)C)cc1NC(=O)Cn1c(CN2CCOCC2)nc2ccccc2c1=O	15µM*	-6	5%	0%	-20%
COC(=O)c1cc(=O)n(CCc2ccccc2)c(=Nc2ccc(F)cc2)s1	?	-36	0%	5%	4.1µM*
COC(=O)C[C@H]1C[C@H]2c3cc(NS(=O)(=O)c4ccc(OC)cc4)ccc3O[C@H]2[C@H](CO)O1	nt	34	nt	nt	nt
COc1ccc2oc(C(=O)OCC(=O)Nc3ccc(C)c(S(=O)(=O)N4CCOCC4)c3)c(C)c2c1	nt	-18	nt	nt	nt
COc1ccc(CCn2nnc3ccccc3c2=O)cc1OC	nt	7	nt	nt	nt
Cc1c(CCO)c(=O)[nH]n1S(=O)(=O)c1ccccc1	3.3µM*	-39	-7%	3%	-6%
Cc1ccc(C(=O)c2cc([N+](=O)[O-])ccc2N2CCCCC2)c(C)c1	12µM*	-92*	-4%	7%	13µM*
CCC1CN(C(=O)N2CCC(C(=O)NCc3ccco3)CC2)c2cc(C)ccc2O1 (centres undefined)	-24%	3	nt	?	13µM*
CC(CNC(=O)c1ccc2c(c1)OCO2)c1ccc([N+](=O)[O-])cc1 (centres undefined)	-26%	-63*	4%	-6%	10%
O=C(NCc1cccc(Br)c1)c1ccc(-n2cnc3cccnc32)cc1	nt	?	nt	-8%	nt
CCOC(=O)C1(Cc2ccc(OC)cc2)CCN(C(=O)CC2CCC(=O)N2)CC1 (centres undefined)	-10%	-14	2%	5%	?
Clc1ccc2c(N3CCOCC3)ccnc2c1	9%	-37	6%	-10%	11%
SMILES	Pf growth 48h	HCMV inh	FBPA Giardia inh	Sm TGR inh	Pf growth 96h
COc1cccc(C(=O)/C=C/c2ccc(OCC#N)c(OC)c2)c1	-26%	-100*	-6%	-8%	?
COC(=O)c1ccc(-n2c(/C=C/c3cc(OC)c(OC)c(OC)c3)nc3cc(Cl)ccc3c2=O)cc1	nt	-7	nt	6%	nt
O=C1N(c2cccc(Cl)c2)C(c2cccnc2)N2CCCN12 (centres undefined)	5%	-7	5%	1%	13µM*
O=C(CSCc1cccc(F)c1)NCc1ccccc1	302%	63	6%	-16%	2.1µM*
COc1cc(/C=C/C(=O)c2ccc(O)cc2)ccc1OCC#N	13µM*	-98*	7%	-18%	?
O=C(CCc1nnc(Cc2c[nH]c3ccccc23)o1)NCCC1CCCCO1 (centres undefined)	nt	21	nt	nt	nt
O=C(Cc1ccc(Cl)cc1)NCCc1c[nH]c2ccccc12	nt	15	nt	nt	nt
CCC(=O)Nc1ccc(N2CCOCC2)c(S(=O)(=O)Nc2ccc(OC)cc2)c1	7%	-31	-6%	-5%	-9%
CC(C)[C@@H](CC(=O)N[C@@H]1CCCC[C@H]1C(=O)N[C@H](CC(=O)N[C@@H](CCC(=O)O)CC(=O)O)Cc1ccccc1)NC(=O)C[C@H](Cc1ccccc1)NC(=O)[C@@H]1CCCC[C@H]1N	nt	nt	-21%	nt	nt
CC(C)c1ccc(CN(C(=O)C2COc3ccccc3O2)C2CCS(=O)(=O)C2)cc1 (centres undefined)	?	-94*	-3%	1%	?
O=C(CN1C(=O)c2cccc3cccc1c23)Nc1cccc(F)c1	nt	-15	nt	-5%	nt
CN(C)CC/C=C1\c2ccccc2COc2ccc(CC(=O)O)cc21	1%	nt	nt	nt	6%
C=CCN1CC(C(=O)N(CCCN(C)C)C(=O)NCC)CC2c3cccc4[nH]cc(c34)CC21 (centres undefined)	19µM*	nt	7%	nt	11µM*
O=S(=O)(CCOc1ccccc1)c1nc2ccccc2[nH]1	-12%	-69*	25%	13µM*	?
COc1cccc(-c2cnc(C(O)c3cccc(F)c3)[nH]2)c1 (centres undefined)	nt	39	nt	nt	nt
O=[N+]([O-])c1ccc(-c2nnc(-c3ccccc3)c(NCCCO)n2)cc1	?	46	4%	-1%	5.2µM*
COc1cc(C(C(=O)NC2CCCCC2)N(Cc2ccco2)C(=O)c2cnccn2)cc(OC)c1OC (centres undefined)	6%	7	0%	-3%	-13%
CCN(CC)C(=O)N[C@H]1C[C@@H]2c3cccc4[nH]cc(c34)C[C@H]2N(C)C1	?	35	-11%	-10%	0.93µM*
Cc1nc(-c2cccc(S(=O)(=O)N3CC(C)OC(C)C3)c2)cs1 (centres undefined)	-9%	-27	5%	-5%	?
CCOc1ccc(/C=C/C(=O)c2ccccc2)cc1OC	37%	-1	-3%	-18%	-12%
C=Cn1ccnc1P(=S)(c1nccn1C=C)c1nccn1C=C	?	-18	-22%	16%	?
CC1(C)CC(=O)c2cc(C(=O)Nc3ccccc3Cl)c(=O)n(-c3ccc(Cl)cc3)c2C1	nt	-13	nt	-2%	nt
O=C(NN=Cc1cc(Cl)ccc1[N+](=O)[O-])c1ccco1	nt	18	nt	nt	nt
O=C(CNC(=O)c1ccc(Br)cc1)c1ccc(Br)cc1	26%	-9	11%	8%	?
Cc1cc(C)nc(NC(=O)/C=C/c2ccccc2Cl)n1	76%	10	10%	6%	36%

Compound activity: PubChem BioAssay, National Center for Advancing Translational Sciences (NCATS)
